Out of some 71,000 compounds screened, about 180 (0.25%) were called active. Entries that show only a call come without a potency. The sample holds actives, similar compounds and a random draw of the others, so the mix is not that of the screen. Values without a mark were called inactive. The call rests on the fitted dose curve; in most records, active means well fitted curve in the direction sought with a large enough effect; inconclusive means small, poorly fitted or top-dose-only effect; inactive means flat fitted curve, though single readings scatter.
test system: DNA polymerase III holoenzyme (E. coli); assay: qHTS Assay for Inhibitors of DNA Polymerase III Holoenzyme System; settings: reconstituted DNA polymerase III holoenzyme replication, biochemical; series mostly up to 57.1 µM
Procedure: NIH Molecular Libraries Screening Centers Network [MLSCN]
NIH Chemical Genomics Center [NCGC]
Assay Provider: Charles McHenry, University of Colorado
E. coli DNA polymerase III holoenzyme complex was assayed for DNA production by fluorescent detection of the double-stranded DNA product with PicoGreen dye. The holoenzyme complex was reconstituted from the following purified protein components: DNA Polymerase III, beta subunit processivity factor, SSB single-stranded DNA binding protein, and Primase. Single-stranded, circular M13Gori was used as a substrate with dNTPs and NTPs also supplied to the substrate reagent. Compounds from the NCGC collection were incubated with the holoenzyme mixture for 15 min at room temperature to allow binding to occur, and then the reaction was started by the addition of substrate. After 30 min incubation at room temperature, PicoGreen solution containing EDTA was added to stop the reaction and to visualize the double-stranded DNA produced. Reaction progress was measured in a ViewLux CCD imager in fluorescence intensity mode by using 480 nm excitation and 540 nm emission filter set.
NCGC Assay Protocol Summary:
Buffer. 50 mM Hepes-KOH, pH 7.5, 5 % Glycerol, 0.02% NP40, 30 mM potassium;
glutamate, 1.5 mM Magnesium Acetate, 16 uM TCEP.
Buffer in columns 3 and 4 as negative control (no enzyme).
Substrate solution: 5 uM each dATP, dGTP, dCTP and TTP, 50 uM each GTP, CTP, UTP and 200 uM ATP, 1.4 nM M13gori (final concentrations).
Enzyme: 154 nM SSB, 2 nM Primase, 1 nM Beta, 0.35 nM Pol III (final concentrations).
PicoGreen/EDTA: 10 mM Tris-HCl, 10 mM EDTA, 5 uM PicoGreen (final concentrations).
Control titration: ChemBridge 5805060 (from 10 mM, then 1:2, in duplicate) was pin-transferred to upper half of column 2.
Three uL of holoenzyme mixture were dispensed to 1536-well Greiner black solid bottom plates. Compounds and controls (23 nL) were transferred via Kalypsys PinTool. The plates were incubated for 15 min at room temperature, and then 1 uL of substrate solution was added to start the reaction. After room temperature incubation for 35 minutes, 1 uL of PicoGreen solution was added to each well and the plates were read 480 nm excitation and 540 nm emission using ViewLux (Perkin-Elmer) High-throughput CCD imager and fluorescence protocol settings.
Keywords: NIH Roadmap, MLSCN, MLI, MLSMR, qHTS, NCGC, DNA Polymerase III, DNAPol3, DNAPoly3, DNA replication targets

Structure (SMILES) | activity change, negative = inhibition | Potency
Cc1c(C)c2c(c(C)c1O)CC[C@@](C)(CN1CCN(c3cc(N4CCCC4)nc(N4CCCC4)n3)CC1)O2 | inactive | –
Cc1ccc(S(=O)(=O)Nc2ccccc2CNc2c(C)n(C)n(-c3ccccc3)c2=O)cc1 | inactive | –
CN(C)C(=O)c1ccc(-c2cncnc2NC2CCNCC2)cc1 | inactive | –
CCNC(=S)NCC | inactive | –
CC(Cc1ccccc1)C(=O)N(C)Cc1ccccc1 (centres undefined) | inactive | –
COc1ccc(C(=O)N2CCC3(CC2)CCN(c2ccccn2)CC3)cc1 | inactive | –
COc1ccccc1CNc1ncncc1-c1cccnc1 | inactive | –
COc1ccc(NC(=O)N2CC3(CCN(C(C)=O)CC3)C2)cc1 | inactive | –
COc1ccc(CCNC(=O)CCn2c(=O)oc3ccccc32)cc1OC | inactive | –
CC1(C)S[C@@H]2[C@@H](NC(=O)[C@@H](N)c3ccccc3)C(=O)N2[C@H]1C(=O)O | inactive | –
CCOc1ccc(NC(=O)CCC(=O)n2nc(C)cc2C)cc1 | inactive | –
COc1ccc(C[C@H](N)C(=O)N[C@@H]2[C@H](O)[C@H](n3cnc4c(N(C)C)ncnc43)O[C@@H]2CO)cc1 | -1.2% [at 25.6 µM] | –
Cn1c(C(=O)NCCc2ccsc2)cc2c(=O)n(C)c3ccccc3c21 | inactive | –
c1cncc(-c2nc(N3CCNCC3)c3ccccc3n2)c1 | inactive | –
c1ccc2cc3[nH]c(CN4CCCCC4)nc3cc2c1 | inactive | –
COc1ccc(OC)c(CN2C(=O)CCC2(C)C(=O)NC2CCCCCC2)c1 (centres undefined) | inactive | –
O=C1CC(c2ccccc2)C(=O)N1c1cccc(O)c1 (centres undefined) | inactive | –
CC(C)C[C@@H](CC(=O)N[C@@H](CCC(=O)O)CC(=O)O)NC(=O)[C@@H]1CCCC[C@H]1NC(=O)C[C@@H](NC(=O)C[C@H](CO)NC(=O)[C@@H]1CCCC[C@H]1N)C(C)C | inactive | –
COC(=O)c1ccccc1NC(=O)C1CCN(S(=O)(=O)c2cc(OC)ccc2OC)CC1 | inactive | –
c1ccc(Nc2n[nH]nc2-c2ccccc2)cc1 | inactive | –
O=S(=O)(c1cccc(S(=O)(=O)N2CCC(n3nnc4ccccc43)CC2)c1)N1CCCCC1 | inactive | –
CC(C)NC[C@H](O)c1ccc2ccccc2c1 | inactive | –
Cc1ccccc1C(=O)NCCN=C1NS(=O)(=O)c2ccccc21 | inactive | –
CCOC(=O)c1nnn(CC(=O)Nc2cccc(F)c2)c1C(=O)OCC | inactive | –
CC(=O)NC(C)c1nc2ccccc2n1Cc1ccccc1F (centres undefined) | inactive | –
Cc1cc(Nc2ccc(Br)cc2F)n2ncnc2n1 | inactive | –
CN(C)CCCNC(=O)c1ccc2[nH]c3ccccc3c2c1 | inactive | –

Structure (SMILES) | activity change, negative = inhibition | Potency
CCCCNC(=O)CSc1nnc(-c2ccco2)n1C | inactive | –
Cc1cccc(C(=O)O)c1 | inactive | –
Oc1ccc(Cn2cc[nH]c2=S)cc1 | inactive | –
FC(F)(F)c1ccccc1-c1nc(-n2ccnc2)c2ccccc2n1 | inactive | –
Cc1cc(C)cc(N(CC(=O)Nc2c(C)n(C)n(-c3ccccc3)c2=O)S(C)(=O)=O)c1 | 2.7% [at 11.4 µM] | –
O=S(=O)(/C=C/c1ccccc1)NCCc1ccccn1 | inactive | –
OCCNCCCCOc1ccccc1F | -4.9% [at 11.4 µM] | –
CCN(CC(=O)NCc1cccs1)c1nnnn1-c1ccccc1 | inactive | –
C[C@@H](C(=O)Nc1ccc2ccccc2c1)[C@@H]1C[C@@]1(C)[C@@H](NC(=O)c1cccnc1)c1ccccc1 | inactive | –
N#C/C=C1\Sc2ccccc2C(=O)N1CC(=O)N1CCN(S(=O)(=O)c2ccccc2)CC1 | inactive | –
Cc1noc(C)c1-c1nccc(N2CCOCC2)n1 | inactive | –
COc1ccc(S(=O)(=O)Nc2ccc3c(c2)OCO3)cc1Cl | inactive | –
CCOc1cc(-c2nc3cc(C)ccn3c2NCC2CCCO2)ccc1O (centres undefined) | inactive | –
CCN(CC)CCNC(=O)Cn1cnc2sc(C)c(S(=O)(=O)N3CCOCC3)c2c1=O | inactive | –
O=C(Cn1nnc(-c2ccc3c(c2)OCO3)n1)NCc1ccco1 | inactive | –
O=C(C1CCCO1)N1CCC(c2nc3ccccc3[nH]2)CC1 (centres undefined) | inactive | –
COC(=O)[C@@]1(Cc2ccc(F)cc2)[C@H]2c3cc(C(=O)N(C)C)n(CCc4c[nH]c5ccc(OC)cc45)c3C[C@H]2CN1C(=O)c1ccccc1 | inactive | –
O=C(c1cc(C(F)(F)F)cc(C(F)(F)F)c1)N1CCC[C@@]2(CCN(c3ccccn3)C2)C1 | inactive | –
COc1cccc(NC(=O)Cn2cnc3sc(C)c(S(=O)(=O)N4CCN(C)CC4)c3c2=O)c1 | inactive | –
COc1ccccc1N1CCN(C(=O)Cn2nnc(-c3cccs3)n2)CC1 | inactive | –
CN1C(=O)CC(N2CCN(c3ccccn3)CC2)C1=O (centres undefined) | inactive | –
C=CCOC(=O)c1ccccc1C(=O)OCC=C | inactive | –
Cc1cccc(N2CCN(C(=O)c3cc4c(=O)[nH]c5ccccc5c4n3C)CC2)c1C | inactive | –
C[N+]1(CCN=C=NC2CCCCC2)CCOCC1 | -1.6% [at 11.4 µM] | –
COc1cccc2cc(C(C)N(CCCN3CCOCC3)C(=O)Nc3ccc(Cl)cc3)oc12 (centres undefined) | inactive | –
O=C(O)/C(=C/c1c(C(=O)O)[nH]c2cc(Cl)cc(Cl)c12)c1ccccc1 | – | 31.6 µM (active)
COc1ccc(C(=O)OCC(=O)c2ccc(C)c(S(=O)(=O)N3CCOCC3)c2)cc1OC | inactive | –

Reference: PubChem BioAssay AID603 (National Center for Advancing Translational Sciences (NCATS), 2007)
